8 compounds from PubChem BioAssay (NCATS) can be followed below.

Results filed as inconclusive are left out. Entries that show only a call come without a potency. The source made the active and inactive calls. The call rests on the fitted dose curve; in most records, active means well fitted curve in the direction sought with a large enough effect; inconclusive means small, poorly fitted or top-dose-only effect, or another doubt; inactive means no such curve, though single readings can be large; an effect the other way counts as inactive or inconclusive.

Test [1] is described as follows: P-glycoprotein substrates identified in KB-8-5-11 adenocarcinoma cell line, qHTS therapeutic library screen (AID 1346987). Further: nearly all actives have a fitted effect of over 65% in size. Further: potency means the concentration at half of the fitted maximal effect. The method in brief: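 Luminescence from CellTiter-Glo, read 5 min after addition, quantified survival of KB-8-5-11 (P-gp-overexpressing) cells exposed to compounds for 72 h. AC50 was derived from concentration-response curves.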
A general note: Quantitative high-throughput screening tests each substance at several concentrations.

The nature of test [2]: NS1 protein of Zika virus - qHTS assay to identify small molecule inhibitors in human HEK 293 cells (AID 1347053). Further: series mostly up to about 46 µM; nearly all actives have a fitted effect of over 55% in size. The method in brief: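 Readout was TR-FRET using paired anti-NS1 antibodies after 24 h infection of HEK 293 cells with ZIKV MR766 (MOI = 0.5). Compound preceded virus by 1 h; reduced signal reflects lower NS1 expression.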
Test [3] is described as follows: qHTS of pediatric cancer cell lines to identify multiple opportunities for drug repurposing: Primary screen for TC32 cells (AID 1347089). Further: nearly all actives have a fitted effect of over 60% in size. The procedure, abridged:
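qHTS, TC32, 48 h drug treatment, CellTiter-Glo luminescence as a proxy for metabolically active cells; primary top concentration 46 µM (MIPE 11-pt, NPC 8-pt); confirmatory 11-pt.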

Regarding `CC1(C)CC2C(C1)C(C)(O)C13CC1(COC3=O)C2O` (centres undefined), in test [1], the Potency result is “inactive”.

Consider `CC(C)CC(=O)OC1OC=C(CO[C@@H]2O[C@H](CO)[C@@H](O)[C@H](O)[C@H]2O)C2CC(O)C(O)(CO)C12` (some centres undefined), for which the Potency entry in test [1] was “inactive”.

Regarding `CCC(=O)O[C@H]1C(C)(C)[C@H]([C@@H](O)C(=O)OC)[C@]2(C)C(=O)[C@@]1(O)[C@H]1O[C@]13C1CC(=O)O[C@@H](c4ccoc4)[C@]1(C)CCC32` (some centres undefined), in test [1], the Potency result was “inactive”.

For the compound `CC(Oc1cc(-n2cnc3ccc(CN4CCN(C)CC4)cc32)sc1C(N)=O)c1ccccc1C(F)(F)F` (centres undefined), the Potency in test [1] was 2.59 µM (active).

For `COc1cc(Nc2nc3c(s2)CCCC3c2ccc(F)cc2)ccc1-n1cnc(C)c1` (centres undefined), the Potency in test [1] was 20.6 µM (active).

For `C=C[C@]1(C)C=C2CCC3C(C)(CCC[C@@]3(C)C(=O)O)C2CC1` (some centres undefined), in test [1], the Potency result is “inactive”.

For `CC(O)(CC(=O)O)CC(=O)OCc1ccc(O[C@@H]2O[C@H](CO)[C@@H](O)[C@H](O)[C@H]2O)cc1` (some centres undefined), in test [1], the Potency result was “inactive”.

With `O=C(O)c1c(O)c(-c2ccccc2)nc2ccccc12`, in test [2], the Potency entry is “inactive”. Moreover, the outcome in test [3] was inactive.
